Test [1] is described as follows: Nuclear factor erythroid 2-related factor 2/antioxidant responsive element (Nrf2/ARE) small molecule agonists: qHTS cell viability counter screen in human keratinocytes (AID 1919968; active = well fitted curve in the direction sought with a large enough effect in the repeat runs; an effect the other way counts as inactive or inconclusive; note: nearly all actives have a fitted effect of over 55% in size; note: potency is the fitted concentration of half-maximal effect). A digest of the protocol: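 In human HaCaT keratinocytes stably expressing an ARE-driven luciferase, compound exposure lasted 23 h at 37 C under 5% CO2. Viable cells are quantified with a protease-based fluorogenic reagent (CellTiter-Fluor) read 1 h after addition.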
A general note: In qHTS, concentration-response curves come from the screen itself.

Test [2] in a line: Nuclear factor erythroid 2-related factor 2/antioxidant responsive element (Nrf2/ARE) small molecule agonists: luciferase reporter gene qHTS assay in human keratinocytes (AID 1919969). Note: nearly all actives have a fitted effect of over 35% in size. Note: potency is the fitted concentration of half-maximal effect. A general note: A reporter such as luciferase makes a cellular process visible.
For test [3], the target named is Gonadotropin-releasing hormone receptor (Homo sapiens) (UniProt P30968). The experiment in a line: Human gonadotropin-releasing hormone receptor (GnRHR) small molecule agonists, calcium flux assay in GnRHR-HEK293 cells (AID 1920063). Note: nearly all actives have a fitted effect of over 35% in size. A digest of the protocol: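 Intracellular calcium rise is the read-out: engineered human GnRHR HEK293 cells, dye-loaded, are exposed to DMSO-dissolved compounds and fluorescence at Ex/Em 480/540 is tracked for 3 min.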

A short description of test [4]: p53 small molecule agonists, cell-based qHTS assay with human liver microsomes (AID 1963577). A digest of the protocol: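 In this qHTS, p53 response-element beta-lactamase cells receive test compound together with a microsome/NADPH activating system (0.5 mg/mL final each) and are incubated 16 h at 37 C before LiveBLAzer fluorescence detection.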
Test [5] can be described thus: p53 small molecule agonists, cell-based qHTS assay with rat liver microsomes (AID 1963578). Summed up:
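Agonist mode in p53RE-bla reporter cells, with compounds co-incubated 16 h at 37 C alongside 0.5 mg/mL rat liver microsomes and 0.5 mg/mL NADPH (final), followed by a 2 h LiveBLAzer detection step.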

Test [6] in a line: p53 small molecule agonists, cell-based qHTS assay with human liver microsomes: qHTS cell viability counter screen (AID 1963579). Note: nearly all actives have a fitted effect of over 45% in size. A digest of the protocol: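 Metabolically activated exposure: compounds, human liver microsomes and NADPH (0.5 mg/mL final apiece) were added to p53RE-bla cells seeded 5 h earlier, left 16 h at 37 C, and then assessed for viability by CellTiter-Glo luminescence.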

The nature of test [7]: p53 small molecule agonists, cell-based qHTS assay with rat liver microsomes: qHTS cell viability counter screen (AID 1963580). Note: nearly all actives have a fitted effect of over 45% in size. Summed up:
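Counter screen for cytotoxicity under metabolic activation: rat liver microsomes and NADPH, 0.5 mg/mL final each, added with compounds to p53RE-bla HCT-116 cells; 16 h at 37 C, then ATP luminescence read.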

Test [8] in a line: p53 small molecule agonists, cell-based qHTS assay: qHTS cell viability counter screen (AID 1963581). Note: nearly all actives have a fitted effect of over 45% in size. Summed up:
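Luminescence from CellTiter-Glo, reflecting ATP content, serves as the cytotoxicity measure; it is taken after the 2 h reporter substrate step in HCT-116 p53RE-bla cells dosed for 16 h at 37 C.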

A short description of test [9]: p53 small molecule agonists, cell-based qHTS assay (AID 1963582; active = well fitted activation curve with a large enough effect in the signal ratio in the repeat runs, not every such curve was filed as active; the % refers to the signal ratio). Summed up:
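After plating, p53RE-bla cells sat 5 h in the incubator; compounds or DMSO vehicle were pinned in; a 16 h incubation at 37 C followed; FRET substrate was added and, 2 h later at RT, fluorescence was measured.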

The target in test [10] is 5-hydroxytryptamine receptor 2A (Homo sapiens) (UniProt P28223). Briefly: 5-hydroxytryptamine receptor 2A (HTR2A) small molecule antagonists, cell-based qHTS assay (AID 1963586). Note: nearly all actives have a fitted effect of over 45% in size. A digest of the protocol:
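CHO cells stably expressing human HTR2A were plated for 18 h at 37 C, then loaded with calcium dye for 1 h. Compounds were preincubated 5 min at room temperature before DOI (4 nM solution) was added. Kinetic fluorescence was read for 3 min.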

Test [11] shares this target. Briefly: 5-hydroxytryptamine receptor 2A (HTR2A) small molecule agonists, cell-based qHTS assay (AID 1963587). Note: nearly all actives have a fitted effect of over 30% in size. Summed up:
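HTR2A-CHO cells, plated 18 h at 37 C/5% CO2, dye-loaded 1 h at 37 C; compounds in DMSO added by pin tool (agonist mode). Intracellular calcium flux read as kinetic fluorescence on FDSS over 2 min at 1 s intervals.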

Test [12] deals with Muscarinic acetylcholine receptor M1 (Homo sapiens) (UniProt P11229). The experiment in a line: Cholinergic receptor muscarinic 1 (CHRM1) small molecule antagonists, cell-based qHTS assay (AID 1963588). Note: nearly all actives have a fitted effect of over 40% in size. A digest of the protocol: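 Compounds were tested at 15 concentrations in three independent runs. Dye-loaded CHRM1-CHO cells were exposed 5 min at room temperature before stimulation by acetylcholine added at 50nM. Intracellular calcium was read kinetically on FDSS for 3 min.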

For test [13] the target is unchanged. The experiment in a line: Cholinergic receptor muscarinic 1 (CHRM1) small molecule agonists, cell-based qHTS assay (AID 1963589). Note: nearly all actives have a fitted effect of over 35% in size. Summed up: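 Fluorescent calcium dye reports M1 activation in stably transfected CHO cells. Compounds, 15 concentrations, added after 1 h dye loading at 37 C; kinetic reading at 1 sec intervals.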
Test [14] in a line: cAMP Responsive Elements (CRE) small molecule agonists, cell-based qHTS assay (AID 1963590). Summed up: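 Compound exposure lasted 3 h at 37 C/5% CO2 in CRE-bla HEK 293T cells grown in assay medium with 10% dialyzed FBS and 25 mM HEPES. Reporter signal came from LiveBLAzer B/G FRET substrate, 2 h, room temperature.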
Test [15] can be described thus: cAMP Responsive Elements (CRE) small molecule antagonists, cell-based qHTS assay (AID 1963591; active = well fitted inhibition curve with a large enough effect in the signal ratio in the repeat runs, not every such curve was filed as active; the % refers to the signal ratio). Summed up: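 Stimulation used NKH477 at a final 0.25 uM for 3 h in compound-treated CRE-bla HEK293T cells, seeded 18 h beforehand. Reporter activity was measured with LiveBLAzer B/G FRET substrate after 2 h at room temperature.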
Test [16] addresses Beta-2 adrenergic receptor (Homo sapiens) (UniProt P07550). Briefly: Adrenergic beta2 receptor (ADRB2) small molecule antagonists, cell-based qHTS assay (AID 1963592). Note: series mostly up to about 92 µM; nearly all actives have a fitted effect of over 50% in size. Summed up: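 Assay format: CHO-ADRB2 cells, 18-20hr seeding at 37C/5% CO2, then compound plus 1nM isoproterenol agonist mix for 0.5hr RT. Homogeneous time-resolved fluorescence cAMP detection after 1hr, expressed as 665/615 nm ratio.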

The target of test [17] is D(2) dopamine receptor (Homo sapiens) (UniProt P14416). Briefly: Dopamine D2 receptor (DRD2) small molecule agonists, cell-based qHTS assay (AID 1963594). Note: nearly all actives have a fitted effect of over 35% in size. A digest of the protocol:
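HEK293 cells stably expressing DRD2 were cultured 24 h at 37 C, then given Ro20-1724 (0.1 mM final) and compounds for 10 min at room temperature. NKH477 (200nM) was then added for 30 min. cAMP was read by HTRF.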

For test [18] the target is unchanged. Briefly: Dopamine D2 receptor (DRD2) small molecule antagonists, cell-based qHTS assay (AID 1963595; active = well fitted inhibition curve with a large enough effect in the signal ratio in the repeat runs, with a control signal flat; the % refers to the signal ratio). A digest of the protocol:
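HEK293 cells stably expressing DRD2, preincubated with 0.1 mM Ro20-1724 and compounds 10 min, were stimulated with 200 nM NKH477 plus 12 nM quinpirole for 30 min at room temperature; cAMP measured by HTRF (665/620 nm).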

For test [19], the target named is KiSS-1 receptor (Homo sapiens) (UniProt Q969F8). Briefly: Human kisspeptin (KISS1R) small molecule agonists, calcium flux assay in KISS1R-HEK293 cells (AID 1920064; active = well fitted curve in the direction sought with a large enough effect in the repeat runs; an effect the other way counts as inactive or inconclusive). A digest of the protocol: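 Concentration-response testing used 15 concentrations in triplicate on human KISS1R-expressing HEK293 cells. Calcium-dependent fluorescence (Ex/Em 480/540) was followed kinetically for 3 min after compound transfer.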
For orientation: Calcium flux is commonly read through the fluorescence of an indicator in the cells.

Test [20] addresses Beta-2 adrenergic receptor (Homo sapiens) (UniProt P07550). The experiment in a line: Adrenergic beta2 receptor (ADRB2) small molecule agonists, cell-based qHTS assay (AID 1963593).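 Note: CHO cells stably overexpressing human ADRB2.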 Summed up: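 CHO cells stably over-expressing ADRB2 were plated overnight at 37C, then dosed with compounds plus a stimulation mix containing 100uM IBMX and 25uM Ro-20-1724 for 0.5hr at room temperature. cAMP was measured by HTRF competition, 1hr.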

Inconclusive results are not listed. The source holds several records for some structures; these can differ, active in one and inactive in another. Calls of active or inactive are those of the source. Unless noted, calls come from the whole dose curve.

Sequence of Muscarinic acetylcholine receptor M1 (Homo sapiens) (P11229 whole entry, looked up): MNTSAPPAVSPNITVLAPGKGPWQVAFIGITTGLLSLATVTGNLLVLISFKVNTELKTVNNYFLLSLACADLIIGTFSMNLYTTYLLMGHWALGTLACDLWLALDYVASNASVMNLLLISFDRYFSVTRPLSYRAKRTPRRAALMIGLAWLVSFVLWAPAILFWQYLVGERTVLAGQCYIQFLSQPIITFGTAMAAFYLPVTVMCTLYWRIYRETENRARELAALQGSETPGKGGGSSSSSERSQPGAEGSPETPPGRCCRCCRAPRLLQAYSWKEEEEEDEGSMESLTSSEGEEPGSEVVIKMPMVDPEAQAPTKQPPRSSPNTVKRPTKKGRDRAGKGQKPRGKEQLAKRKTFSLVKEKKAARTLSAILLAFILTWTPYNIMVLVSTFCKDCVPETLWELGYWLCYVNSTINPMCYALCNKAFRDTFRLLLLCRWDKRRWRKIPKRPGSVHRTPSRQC
Sequence of Gonadotropin-releasing hormone receptor (Homo sapiens) (P30968 whole entry, looked up): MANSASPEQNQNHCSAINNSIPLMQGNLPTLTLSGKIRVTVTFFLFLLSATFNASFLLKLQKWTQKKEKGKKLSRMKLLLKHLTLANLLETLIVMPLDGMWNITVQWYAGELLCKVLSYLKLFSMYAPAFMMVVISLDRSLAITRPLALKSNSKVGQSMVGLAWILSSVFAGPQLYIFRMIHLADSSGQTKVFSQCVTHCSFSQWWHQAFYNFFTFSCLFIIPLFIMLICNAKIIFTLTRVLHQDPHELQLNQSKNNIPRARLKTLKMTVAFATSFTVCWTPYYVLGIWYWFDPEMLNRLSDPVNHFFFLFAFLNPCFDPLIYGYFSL
Sequence of KiSS-1 receptor (Homo sapiens) (Q969F8 whole entry, looked up): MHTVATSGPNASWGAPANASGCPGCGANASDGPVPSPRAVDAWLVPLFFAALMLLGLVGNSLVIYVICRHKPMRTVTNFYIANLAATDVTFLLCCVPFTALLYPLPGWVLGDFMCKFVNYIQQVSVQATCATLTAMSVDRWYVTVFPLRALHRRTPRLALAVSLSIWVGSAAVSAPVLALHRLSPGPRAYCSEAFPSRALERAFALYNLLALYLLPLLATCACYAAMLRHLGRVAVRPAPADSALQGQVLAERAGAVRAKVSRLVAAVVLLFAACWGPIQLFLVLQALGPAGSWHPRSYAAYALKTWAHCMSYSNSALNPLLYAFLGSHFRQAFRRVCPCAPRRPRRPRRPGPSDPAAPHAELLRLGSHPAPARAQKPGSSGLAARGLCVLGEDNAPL
Sequence of 5-hydroxytryptamine receptor 2A (Homo sapiens) (P28223 whole entry, looked up): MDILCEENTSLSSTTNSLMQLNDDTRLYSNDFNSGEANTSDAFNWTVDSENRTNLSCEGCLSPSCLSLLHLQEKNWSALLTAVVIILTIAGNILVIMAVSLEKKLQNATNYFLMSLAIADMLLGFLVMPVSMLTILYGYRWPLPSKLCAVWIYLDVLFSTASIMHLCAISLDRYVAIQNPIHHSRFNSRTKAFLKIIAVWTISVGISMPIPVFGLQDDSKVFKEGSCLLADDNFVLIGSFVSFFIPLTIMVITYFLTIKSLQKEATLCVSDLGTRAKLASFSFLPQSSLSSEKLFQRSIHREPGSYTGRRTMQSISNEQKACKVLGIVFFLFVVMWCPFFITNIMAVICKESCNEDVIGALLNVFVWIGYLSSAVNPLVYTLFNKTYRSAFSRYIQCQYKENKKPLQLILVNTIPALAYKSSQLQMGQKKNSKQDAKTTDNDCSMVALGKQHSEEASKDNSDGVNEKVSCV
Sequence of Beta-2 adrenergic receptor (Homo sapiens) (P07550 whole entry, looked up): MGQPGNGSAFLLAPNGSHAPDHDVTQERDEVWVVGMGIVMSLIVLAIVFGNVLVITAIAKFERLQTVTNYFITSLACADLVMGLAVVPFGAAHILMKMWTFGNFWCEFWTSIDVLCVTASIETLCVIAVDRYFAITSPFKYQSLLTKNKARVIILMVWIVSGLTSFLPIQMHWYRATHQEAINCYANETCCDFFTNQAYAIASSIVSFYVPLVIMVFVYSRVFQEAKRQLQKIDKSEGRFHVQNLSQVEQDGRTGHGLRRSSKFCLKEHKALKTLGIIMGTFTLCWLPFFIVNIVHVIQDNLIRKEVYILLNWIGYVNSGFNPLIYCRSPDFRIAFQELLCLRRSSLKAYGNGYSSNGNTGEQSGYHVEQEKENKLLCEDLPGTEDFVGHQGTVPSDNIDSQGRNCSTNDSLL
Sequence of D(2) dopamine receptor (Homo sapiens) (P14416 whole entry, looked up): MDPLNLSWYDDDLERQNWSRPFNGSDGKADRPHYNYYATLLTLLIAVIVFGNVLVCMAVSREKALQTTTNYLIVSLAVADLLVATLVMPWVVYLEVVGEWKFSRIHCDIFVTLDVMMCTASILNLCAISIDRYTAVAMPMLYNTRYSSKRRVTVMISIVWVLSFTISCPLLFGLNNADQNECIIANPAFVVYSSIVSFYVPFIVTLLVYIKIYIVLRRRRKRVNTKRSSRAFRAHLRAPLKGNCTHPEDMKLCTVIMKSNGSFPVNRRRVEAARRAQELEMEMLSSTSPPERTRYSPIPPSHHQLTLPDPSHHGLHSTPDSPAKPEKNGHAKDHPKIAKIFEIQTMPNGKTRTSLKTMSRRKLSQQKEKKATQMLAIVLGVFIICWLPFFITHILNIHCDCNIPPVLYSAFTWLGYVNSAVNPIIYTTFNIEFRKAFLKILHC

Turning to `Cc1cccc(C)c1O`, the Potency result in [1], in test [2], in test [3], in test [4], in test [5] and in [6] was “inactive” each time. The Potency result in [7], in test [8], in [9], in [10], in test [11] and in test [12] was “inactive” in each case. The Potency entry in [13], in test [14], in test [15], in [16], in test [17] and in test [18] was “inactive” throughout.

Take `CCCCNC(=O)NS(=O)(=O)c1ccc(C)cc1`: the Potency entry in test [1], in [2], in test [19], in test [4], in test [5] and in test [6] was “inactive” in each case. The Potency result in [7], in test [8], in test [9], in test [10], in test [11] and in test [12] was “inactive” throughout. Besides, the Potency entry in test [13], in test [14], in [15], in test [16], in test [20] and in [17] was “inactive” in each case. Besides, the Potency result in test [18] was “inactive”.

As for `CCCCCCCCCCCCCCCCO`, the Potency result in test [1], in [2], in test [3], in test [6], in test [7] and in test [8] was “inactive” throughout. Moreover, the Potency result in test [10], in [11], in test [12], in test [13], in test [14] and in test [15] was “inactive” each time. In addition, the Potency result in test [16], in [20], in test [17] and in test [18] was “inactive” each time.

With `CC1COC(=O)O1` (stereo unspecified), the Potency result in test [1], in test [2], in test [19], in [4], in test [5] and in test [6] was “inactive” in each case. The Potency entry in test [7], in test [8], in [9], in test [10], in [11] and in [12] was “inactive” each time. Further, the Potency entry in test [13], in test [14], in test [15], in [16], in test [20] and in test [18] was “inactive” in each case.

Consider `O=C1OC(c2ccc(O)cc2)(c2ccc(O)cc2)c2ccccc21`, for which the Potency in test [1] was 48.2 µM (active) and inactive; in test [2], 24.2 µM (active) and inactive. Also, the Potency entry in test [19], in test [4], in test [5], in test [6], in test [7] and in test [8] was “inactive” in each case. The Potency result in [9], in test [10], in [11], in test [12], in [13] and in test [14] was “inactive” in each case. Moreover, the Potency result in test [15], in test [16] and in test [17] was “inactive” in each case.

Regarding `CCC(O)OC(O)CC` (stereo unspecified), the Potency entry in test [1], in test [2], in [19], in [4], in [5] and in test [6] was “inactive” throughout. Further, the Potency entry in test [7], in test [8], in [9], in [10], in [11] and in [12] was “inactive” each time. Also, the Potency result in [13], in test [14], in test [15], in test [20], in test [17] and in [18] was “inactive” throughout.

Values taken from PubChem BioAssay (Tox21).
